Reference: PubChem BioAssay (NCI)
This is part of a sample that, as a whole, favours compounds with a hit. Of some 83,000 tested, about 20% had one in any assay.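 Each cell line was grown in a 96-well plate and treated with one concentration of compound for 48 hours. Values below 10 were considered active.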 Values without a mark were called inactive. Active and inactive are the calls of the source.

Key:
Test in all cases: NCI-60 one-dose screen, 48 h (100 = growth as untreated, 0 = no growth, -100 = all killed)
Conditions in all cases: 10 µM
[1] = system: NCI-H23 lung
[2] = system: NCI-H226 lung
[3] = system: HOP-62 NSCLC
[4] = system: NCI-H460 lung
[5] = system: HOP-92 NSCLC
[6] = system: A549/ATCC NSCLC
[7] = system: 786-0 renal
[8] = system: COLO 205 colon
[9] = system: DU-145 prostate
[10] = system: K-562 leukemia
[11] = system: MDA-MB-231 breast
[12] = system: RXF 393 renal
[13] = system: SF-268 CNS
[14] = system: SF-539 CNS
[15] = system: UACC-257 melanoma
[16] = system: M14 melanoma
[17] = system: NCI-H522 lung
[18] = system: MALME-3M melanoma
[19] = system: SF-295 CNS

Structure (SMILES)	growth [1]	growth [2]	growth [3]	growth [4]	growth [5]	growth [6]	growth [7]	growth [8]	growth [9]	growth [10]	growth [11]	growth [12]	growth [13]	growth [14]	growth [15]	growth [16]	growth [17]	growth [18]	growth [19]
CSc1nc(S(C)(=O)=O)nc2[nH]c(=O)[nH]c12	98.8%	101%	98.2%	116%	97.5%	106%	107%	106%	116%	108%	89.7%	110%	101%	99.1%	105%	96.7%	–	–	–
COc1ccc(Nc2cnc3cc(NS(=O)(=O)c4ccc(C)cc4)ccc3n2)cc1	86.5%	94%	79%	84.4%	–	66.2%	97%	96.4%	102%	24.2%	67.6%	100%	88.1%	80.9%	73.3%	75.8%	36.1%	74.1%	75%
COc1ccc(N(C)c2ncnc3occ(C)c23)cc1	6.05% (active)	27.5%	34.6%	2.75% (active)	–	15%	17.8%	-62.4% (active)	-40.2% (active)	1.42% (active)	-3.09% (active)	14.4%	18%	-20.4% (active)	66.8%	0.316% (active)	-37.7% (active)	–	-8.16% (active)
c1ccc(/C(=N\Nc2ccc3ccccc3n2)c2ccccn2)cc1	21.3%	3.53% (active)	5.49% (active)	5.49% (active)	–	–	-35.9% (active)	26.5%	–	8.58% (active)	29.8%	–	19.6%	-12.4% (active)	16%	-41.8% (active)	-2.13% (active)	–	-15.8% (active)
COc1ccccc1/C=N\N/C(N)=N\N=C\c1ccccc1OC	26.8%	48.5%	-24.8% (active)	2.85% (active)	–	–	7.99% (active)	-10.9% (active)	–	2.34% (active)	21.7%	–	41.4%	-35.5% (active)	46.3%	-3.67% (active)	4.02% (active)	–	5.03% (active)
CSc1nc2c(c(=O)n1C)CN(Cc1ccccc1)C(=O)CN2	93.5%	96%	82.7%	106%	–	91%	91.9%	113%	109%	85.2%	96.8%	75.2%	104%	91.1%	86.9%	88.6%	79.6%	–	103%
c1ccc(CSc2ncccc2-c2nnc(SCCN3CCOCC3)o2)cc1	104%	114%	116%	122%	–	112%	–	–	112%	117%	114%	123%	107%	132%	147%	108%	105%	111%	106%
CN1CCN(CC(=O)Nc2cccc(-n3cc(-c4ccncc4)c(-c4ccc(Cl)c(O)c4)n3)c2)CC1	50.4%	74.3%	58.6%	13.3%	–	29.3%	33.6%	13.5%	19.4%	11.8%	46.1%	35%	47.7%	0.848% (active)	24.9%	8.05% (active)	18.1%	46.3%	21.8%
COc1ccc(C2CC(c3cc(OC)c(OC)c(OC)c3)=NN2)cc1 (configuration not stated)	86.6%	93.2%	98.1%	51.5%	–	51.7%	92.1%	55.1%	91.5%	11.2%	86.8%	92.5%	74.2%	78.7%	120%	92.6%	53.3%	–	48.1%
